Source: PubChem BioAssay (NCI)
About 83,000 compounds went through this panel and 20% of them were active in at least one assay; those are over-represented in the sample as a whole.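 The endpoint reported here, percent growth, reads 100 for growth as untreated, 0 for no net growth and -100 for all cells dead.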 Activity calls are given as the source filed them. Rule for the calls: active = growth percent below 10; inactive = the rest.

How the values were obtained:
Assay in all cases: NCI-60 one-dose screen, 48 h (100 = growth as untreated, 0 = no growth, -100 = all killed)
Details in all cases: 10 µM unless noted
SK-MEL-2 melanoma = system: SK-MEL-2 melanoma
EKVX NSCLC = system: EKVX NSCLC
SN12C renal = system: SN12C renal
UO-31 renal = system: UO-31 renal
TK-10 renal = system: TK-10 renal
ACHN renal = system: ACHN renal
CAKI-1 renal = system: CAKI-1 renal
A498 renal = system: A498 renal
CCRF-CEM leukemia = system: CCRF-CEM leukemia
MOLT-4 leukemia = system: MOLT-4 leukemia

Measured: growth

O=C1Nc2ccc(Br)cc2/C1=N/c1n[nH]c(=S)s1
inactive: SK-MEL-2 melanoma 105% | EKVX NSCLC 100% | SN12C renal 96.6% | UO-31 renal 86.4% | TK-10 renal 104% | ACHN renal 96.3% | CAKI-1 renal 74.6% | A498 renal 92.4% | CCRF-CEM leukemia 104% | MOLT-4 leukemia 100%

O=C1Nc2ccccc2[C@]12CC(c1ccccc1)=NN2
inactive: SK-MEL-2 melanoma 44.9% | EKVX NSCLC 50.7% | SN12C renal 59.5% | UO-31 renal 49.5% | TK-10 renal 79.7% | ACHN renal 54.3% | CAKI-1 renal 38.7% | A498 renal 60% | CCRF-CEM leukemia 37.2% | MOLT-4 leukemia 43.2%

COc1cc(CNC(=O)/C=C/C=C/c2ccc3c(c2)OCO3)ccc1OCc1cn(-c2ccc(C)c(C)c2)nn1
inactive: SK-MEL-2 melanoma 93.5% | EKVX NSCLC 94.1% | SN12C renal 84.9% | UO-31 renal 99.8% | TK-10 renal 120% | ACHN renal 81.3% | CAKI-1 renal 54.4% | A498 renal 80.3% | CCRF-CEM leukemia 95.7% | MOLT-4 leukemia 96.2%

C[C@@H]1CCC[C@H]1CC(N)C(=O)O (stereo not given in full)
active: CAKI-1 renal -76.8%
inactive: SK-MEL-2 melanoma 132% | EKVX NSCLC 98.4% | SN12C renal 114% | UO-31 renal 99% | TK-10 renal 130% | ACHN renal 99.5% | A498 renal 97.9% | CCRF-CEM leukemia 104% | MOLT-4 leukemia 114%

O=C(CN1C(=O)CCC1=O)Nc1ncc(Cc2ccc(F)cc2)s1
inactive: SK-MEL-2 melanoma 100% | EKVX NSCLC 92.6% | SN12C renal 98.8% | UO-31 renal 76% | TK-10 renal 101% | ACHN renal 98.6% | CAKI-1 renal 91.5% | A498 renal 105% | CCRF-CEM leukemia 105% | MOLT-4 leukemia 102%

CC1=Nc2cnc(Nc3ccc(OCCN4CCCCC4)cc3)nc2Nc2ccccc21
active: A498 renal -9.49%
inactive: SK-MEL-2 melanoma 50.2% | EKVX NSCLC 78.3% | SN12C renal 49.2% | UO-31 renal 11% | TK-10 renal 64.2% | ACHN renal 27.1% | CAKI-1 renal 17.2% | CCRF-CEM leukemia 70.2% | MOLT-4 leukemia 25.4%

C#Cc1cccc(Nc2ncnc3ccc(-c4cnc(N)nc4)cc23)c1
active: EKVX NSCLC 2.36% | SN12C renal 7.3% | UO-31 renal -5.12% | TK-10 renal -9.72% | ACHN renal 3.99% | CAKI-1 renal 2.19% | A498 renal -44.6%
inactive: SK-MEL-2 melanoma 19.8% | CCRF-CEM leukemia 35.7% | MOLT-4 leukemia 19.6%

Fc1cc(F)cc(C(c2c[nH]c3ccccc23)c2c[nH]c3ccccc23)c1
inactive: SK-MEL-2 melanoma 58.8% | EKVX NSCLC 80.6% | SN12C renal 95.7% | UO-31 renal 52.9% | TK-10 renal 144% | ACHN renal 87.7% | CAKI-1 renal 90.9% | A498 renal 71.7% | CCRF-CEM leukemia 89.1% | MOLT-4 leukemia 81.8%

O=C(Nc1nn(-c2ccc(Cl)cc2Cl)nc1-c1ccccc1)c1ccccc1
inactive: SK-MEL-2 melanoma 106% | EKVX NSCLC 113% | SN12C renal 98.9% | UO-31 renal 67.6% | TK-10 renal 117% | ACHN renal 94.8% | CAKI-1 renal 85.1% | A498 renal 116% | CCRF-CEM leukemia 95.9% | MOLT-4 leukemia 83.5%

CNC(=O)c1cc(Oc2ccc3nc(NC(C)=O)sc3c2)ccn1
inactive: SK-MEL-2 melanoma 94.9% | EKVX NSCLC 97.8% | SN12C renal 106% | UO-31 renal 95% | TK-10 renal 104% | ACHN renal 104% | CAKI-1 renal 89.2% | A498 renal 106% | CCRF-CEM leukemia 94.7% | MOLT-4 leukemia 90.4%

COc1ccc2cc(-c3ccc(NC(C)=O)c(=O)o3)ccc2c1
inactive: SK-MEL-2 melanoma 98.6% | EKVX NSCLC 106% | SN12C renal 102% | UO-31 renal 77.6% | TK-10 renal 97.4% | ACHN renal 98.7% | CAKI-1 renal 89.7% | A498 renal 85% | CCRF-CEM leukemia 93.1% | MOLT-4 leukemia 90.9%

O=C(NCCCCNC(=O)OCc1ccc2c(Cl)cc(Cl)c(O)c2n1)OCc1ccc2c(Cl)cc(Cl)c(O)c2n1
active: A498 renal -1.85%
inactive: SK-MEL-2 melanoma 29.6% | EKVX NSCLC 91.3% | SN12C renal 28.1% | UO-31 renal 37.2% | TK-10 renal 61.3% | ACHN renal 26.2% | CAKI-1 renal 13.1% | CCRF-CEM leukemia 18.3% | MOLT-4 leukemia 22.6%

COc1ccccc1NC(=O)Cn1cc(CN2CCN(c3ccnc4cc(Cl)ccc34)CC2)nn1
active: CCRF-CEM leukemia -34.8%
inactive: SK-MEL-2 melanoma 112% | EKVX NSCLC 92.5% | SN12C renal 98% | UO-31 renal 66.8% | TK-10 renal 102% | ACHN renal 95.3% | CAKI-1 renal 80.2% | A498 renal 94.8% | MOLT-4 leukemia 70.8%

O=C1c2cc(Cl)ccc2S(=O)(=O)c2c(NCCCNCCO)nc3ccccc3c21
active: SN12C renal -46% | UO-31 renal -94.4% | TK-10 renal -79.6% | ACHN renal -99.9% | CAKI-1 renal 6.57% | CCRF-CEM leukemia -22.2% | MOLT-4 leukemia -19%
inactive: SK-MEL-2 melanoma 23% | EKVX NSCLC 33.2% | A498 renal 57.3%

Fc1ccc(-c2nn(-c3ccccc3)cc2-c2nc3ccccc3o2)cc1
inactive: SK-MEL-2 melanoma 125% | EKVX NSCLC 84% | SN12C renal 60.1% | UO-31 renal 60.6% | TK-10 renal 126% | ACHN renal 53.9% | CAKI-1 renal 82.1% | A498 renal 45.4% | CCRF-CEM leukemia 66.4% | MOLT-4 leukemia 73.7%

CSc1nc2sc3c(c2c(=O)n1-c1ccc([N+](=O)[O-])cc1)CCCCC3
inactive: SK-MEL-2 melanoma 101% | EKVX NSCLC 85.7% | SN12C renal 88.3% | UO-31 renal 90.8% | TK-10 renal 92.9% | ACHN renal 67.5% | CAKI-1 renal 71% | A498 renal 80.2% | CCRF-CEM leukemia 93.3% | MOLT-4 leukemia 93.3%

CN1C(=O)N(C)C2Nn3c(s/c(=C\c4ccc(C(F)(F)F)cc4)c3=O)=NC21 (stereo not given)
inactive: SK-MEL-2 melanoma 115% | EKVX NSCLC 100% | SN12C renal 100% | UO-31 renal 82.3% | TK-10 renal 106% | ACHN renal 105% | CAKI-1 renal 82.7% | A498 renal 109% | CCRF-CEM leukemia 101% | MOLT-4 leukemia 106%

N#CC1=C(c2ccc(Cl)cc2)Nc2c(c(-c3ccc(Cl)cc3)nn2-c2ccccc2)C12C(=O)Nc1ccc(Cl)cc12 (stereo not given)
inactive: SK-MEL-2 melanoma 74.9% | EKVX NSCLC 38.8% | SN12C renal 56.5% | UO-31 renal 23.5% | TK-10 renal 44.9% | ACHN renal 34.6% | CAKI-1 renal 35.8% | A498 renal 51.6% | CCRF-CEM leukemia 35.9% | MOLT-4 leukemia 35.1%

Cc1ccc(-c2nc3nc(-c4ccccc4)nc(N4CCNCC4)c3o2)cc1
active: SK-MEL-2 melanoma -92.7% | EKVX NSCLC -65.5% | SN12C renal -78.3% | UO-31 renal -91.8% | TK-10 renal -96.5% | ACHN renal -97.2% | CAKI-1 renal -99% | A498 renal -88.7% | CCRF-CEM leukemia -69.3% | MOLT-4 leukemia -69.2%

CCN(CC)CCCN1C(=O)c2c(c(C)c3c(oc4cc(O)ccc43)c2C)C1=O
active: SN12C renal -75% | CAKI-1 renal -81% | CCRF-CEM leukemia -6.12% | MOLT-4 leukemia -5.26%
inactive: SK-MEL-2 melanoma 98% | EKVX NSCLC 108% | UO-31 renal 90.8% | TK-10 renal 112% | ACHN renal 51.5% | A498 renal 104%

CC1(C)CC[C@]2(c3nnc(-c4ccncc4)o3)CC[C@H]3C(=CC[C@H]4[C@@]3(C)CC[C@H]3C(C)(C)C(=O)CC[C@]43C)[C@@H]2C1
inactive: SK-MEL-2 melanoma 97% | EKVX NSCLC 80.1% | SN12C renal 75.2% | UO-31 renal 51% | TK-10 renal 97.5% | ACHN renal 71.3% | CAKI-1 renal 58.1% | A498 renal 31.6% | CCRF-CEM leukemia 52.5% | MOLT-4 leukemia 38.7%

O=CC1(C2(C=O)c3ccccc3-c3ccccc32)c2ccccc2-c2ccccc21
active: SK-MEL-2 melanoma -44.4% | EKVX NSCLC -78.4% | SN12C renal -29.1% | UO-31 renal -89.3% | TK-10 renal -79.9% | ACHN renal -79% | CAKI-1 renal -78.2% | A498 renal -84.1% | CCRF-CEM leukemia -5.1% | MOLT-4 leukemia -47.4%

CC(C)(C)c1cc(-c2nc3ccc(N4CCN(S(C)(=O)=O)CC4)cc3[nH]2)cc(C(C)(C)C)c1O
inactive: SK-MEL-2 melanoma 94% | EKVX NSCLC 101% | SN12C renal 97.7% | UO-31 renal 97% | TK-10 renal 90.4% | ACHN renal 72.4% | CAKI-1 renal 75.5% | A498 renal 99.4% | CCRF-CEM leukemia 84.5% | MOLT-4 leukemia 64.6%

OCCCC1CCN(C(Cc2ccccc2)c2ccccc2)CC1 (stereo not given)
inactive: SK-MEL-2 melanoma 52% | EKVX NSCLC 96.2% | SN12C renal 102% | UO-31 renal 78.3% | TK-10 renal 84.1% | ACHN renal 81.8% | CAKI-1 renal 91.4% | A498 renal 97.9% | CCRF-CEM leukemia 100% | MOLT-4 leukemia 99.1%

CC(C)c1ccc(COCc2cc(CN3CCCC3)c(O)c3ncccc23)cc1
active: SK-MEL-2 melanoma -23.9% | UO-31 renal -10.6% | TK-10 renal 4.79% | ACHN renal 6.16% | CAKI-1 renal 3.91% | A498 renal 0.55% | CCRF-CEM leukemia 1.53% | MOLT-4 leukemia -5.7%
inactive: EKVX NSCLC 33.4% | SN12C renal 13.4%

COc1ccc(C(c2cc(OC)c(OC)c(OC)c2)N2CCN(c3ccccc3)CC2)cc1 (stereo not given)
inactive: SK-MEL-2 melanoma 69.3% | EKVX NSCLC 99.6% | SN12C renal 101% | UO-31 renal 73.4% | TK-10 renal 106% | ACHN renal 98% | CAKI-1 renal 86.4% | A498 renal 89.2% | CCRF-CEM leukemia 82.6% | MOLT-4 leukemia 72.8%

CCN(C(=O)N1CCN(c2cc3c(cc2F)c(=O)c(C(=O)O)cn3C2CC2)CC1)c1nc(-c2ccc(Cl)cc2)cs1
inactive: EKVX NSCLC 16.9% | TK-10 renal 28.4% | CCRF-CEM leukemia 20.7%
active: SK-MEL-2 melanoma 9.44% | SN12C renal 3.28% | UO-31 renal 5.03% | ACHN renal -12.2% | CAKI-1 renal 6.12% | A498 renal 3.1% | MOLT-4 leukemia 5.81%

O=C1/C(=C/c2ccc(-c3ccc(Br)cc3)o2)SC(=S)N1CCc1ccc(O)cc1
inactive: EKVX NSCLC 77.2% | SN12C renal 69.6% | UO-31 renal 39.9% | TK-10 renal 87% | ACHN renal 83.9% | CAKI-1 renal 39.1% | A498 renal 64.7% | CCRF-CEM leukemia 21.7% | MOLT-4 leukemia 33.6%
active: SK-MEL-2 melanoma 2.89%
